# IkB signaling – inhibitors of IkB signaling in ABC-DLBCL cells | ABC-DLBCL IkBa-CBG/CBR dual luciferase ratio, 4 h; response scale: scaled: untreated 0%, proteasome inhibitor 100% | Potency, µM (titrated, usually from 57.1 µM), without a hit: at the highest dose IkBa stabilization activation | hit rate 0.04% among 110,000 | AID 445; active means well fitted curve in the direction sought with a large enough effect in the signal ratio, not every such curve was filed as active; inconclusive means small, poorly fitted or top-dose-only effect, or a change in a side signal; the % refers to the signal ratio;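 further: potency means the concentration at half of the fitted maximal effect; the direction sought is a rising ratio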
#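 In this assay, an IκBα–CBG68 fusion accumulates when IKK-driven degradation is blocked; native CBR normalizes for cell number. OCI-Ly3 cells were treated 4 h with compound and doxycycline, then green and red light read after Chroma-Glo addition.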
# CRE Fsk mod – CRE-bla signaling modulation under forskolin stimulation | CHO CRE-bla reporter (cAMP response element driving beta-lactamase), forskolin EC10, beta-lactamase ratio | Potency, µM (series often up to 38.2 µM), without a hit: at the highest dose activity change, negative = inhibition, most hits filed as activators | hit rate 2.5% among 71,000; active means well fitted activation curve with a large enough effect in the signal ratio, with a control signal flat, not every such curve was filed as active; inconclusive means small, poorly fitted or top-dose-only effect, or effect the other way, or a change in a side signal; the % refers to the signal ratio; further: potency means the concentration at half of the fitted maximal effect; % of control where 0% means no effect
#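 Modulation of forskolin-driven signalling is measured in CHO cells carrying a CRE-controlled beta-lactamase reporter. Cells are stimulated with EC10 NKH 477 in the presence of titrated compound for 3 h at 37 °C, then loaded with CCF4 for 2 h at room temperature.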
# ERK AVP inh – blocks ERK signaling stimulated by vasopressin | hit rate 0.99% among 72,000 | Potency, µM (top dose mostly 57.5 µM), inactives show at the highest dose activity, negative = inhibition, usual class: inhibitors | HEK293-V1b, vasopressin-stimulated pERK AlphaScreen; further: potency means the concentration at half of the fitted maximal effect; on the % scale 0 is the no-effect control and ±100 the full control effect; nearly all actives have a fitted effect of over 55% in size
#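 Phosphorylated ERK1/2 detected via AlphaScreen bead proximity in lysates of V1b-expressing HEK293 cells given 25 nM vasopressin for 5 min after 30 min compound exposure (37 °C). AC50 from Hill equation; basal DMSO 0%, vasopressin 100%.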
# Epigenetic mod – epigenetic modulators derepressing GFP locus in mouse cells. mouse C127i GFP locus derepression, cytometry, 30 h. Potency, µM (top dose mostly 46.1 µM), inactives show at the top dose GFP derepression (activation). hit rate 0.09% among 68,000; further: % of control where 0% means no effect
#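 Derepression screen: silenced CMV-GFP reporter in murine C127i cells, 30 h compound incubation at 37 C, washed cells imaged by laser-scanning cytometer to enumerate GFP-expressing objects of 20 to 120 um.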
# HBB splicing – modulators of hemoglobin beta chain splicing. HBB splicing reporter cell assay, activation; EGFP reporter with mutant IVS2-654 intron; response scale: normalised to 500 nM splice-correcting PNA. Potency, µM (highest dose often 46.1 µM), for the others: top-dose activation, usual class: activators. AID 925. hit rate 0.06% among 65,000; further: potency means the concentration at half of the fitted maximal effect; 0% is about no effect
#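 HeLa cells stably expressing EGFP interrupted by mutant beta-globin intron 2 (IVS2-654), 500/well in 2% FCS. Treated with compound for 2 days at 37C. Splicing correction scored as total well GFP intensity (488 nm excitation, 500-520 nm emission); 500 nM antisense PNA served as control.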
# An asterisk follows results filed as active; ? = inconclusive; . = no result given; [ ] = dose if it differs, or a comment. Many of the other results were omitted from the sample, so hits are more common in it than they were. Unless noted, the call rests on the fitted dose curve; in most records, active means well fitted curve in the direction sought with a large enough effect; inconclusive means small, poorly fitted or top-dose-only effect, or another doubt; inactive means no such curve, though single readings can be large; an effect the other way counts as inactive or inconclusive.
SMILES,IkB signaling,CRE Fsk mod,ERK AVP inh,Epigenetic mod,HBB splicing
Cc1occc1-c1nnc(SCC(=O)c2cc3ccccc3oc2=O)o1,?,-14%,16µM*,2%,-3%[57.5 µM]
COc1ccc(-c2nn3c(-c4cccc(C)c4)nnc3s2)cc1OC,-3%,2µM*,?,2%,2%[57.5 µM]
CN1CCN(c2ncc3nc(-c4cc(F)cc(F)c4)c(=O)n(CCC#N)c3n2)CC1,-2%[11.4 µM],?,-23%,2%[9.22 µM],0%
Cc1ccc(Cl)cc1N1CCN(S(=O)(=O)c2ccc3c(c2)OCCO3)CC1,4%,5%,3%,0%,.
Cc1nc(Nc2ccccc2)c2nc(-c3ccccc3)n(CCN3CCOCC3)c2n1,.,7.9µM*,-41%,.,0%
CC(C)CN1CC2(CCN(C(=O)c3cnccn3)CC2)C1,2%[11.4 µM],-4%,10%,-2%[9.22 µM],3%
COC(=O)c1c(NC(=O)c2ccco2)sc(C)c1C,2%,10µM*,-2%,0%,0%
Cc1cccc2cc3c(nc12)SC(=NCC1CCCO1)N(Cc1ccco1)C3 (configuration not stated),?,?,?,3.2µM*,0%[57.5 µM]
COC(=O)c1[nH]c2c(c1C)C(=O)CC(c1ccccc1)C2 (configuration not stated),1%,1.6µM*,-13%,-2%,0%
COc1ccc(CCn2c3c(c(=O)[nH]c2=O)C(NC(=O)c2ccccc2OC)(C(F)(F)F)C(=O)N3)cc1OC (configuration not stated),-3%,.,.,.,.
COC(=O)c1ccc2c(=O)n(CCCCCC(=O)NCc3ccc(OC)cc3)c(=O)[nH]c2c1,-4%,.,.,.,.
CCOC(=O)c1c(NC(=O)c2cc(-c3ccc(OC)cc3)on2)sc(C)c1C,0%,.,.,.,.
CCN(CC)S(=O)(=O)c1ccc(Nc2nc3ccccc3n3nnnc23)cc1,?,5µM*,-13%,2%,0%
Cc1ccc(S(=O)(=O)N(CCc2ccccc2)CC(=O)Nc2cc(C)ccc2C)cc1,-1%,.,.,.,.
CCOC(=O)c1sc(NC(=O)CSc2nncs2)c(C(=O)OCC)c1C,1%,3.2µM*,-2%,0%,-3%
CC(C)CNC(=O)N1[C@H](c2cccs2)[C@@H](C)C(=O)[C@@H](C)[C@@H]1c1cccs1,-1%,.,.,.,.
Cc1ccc2nc(NCc3ccco3)c(C=NCc3ccco3)c(=O)n2c1,-2%,10µM*,-14%,-2%,1%
COc1ccc(OC)c(S(=O)(=O)N2CCC(C(=O)Nc3cccc(C(F)(F)F)c3)CC2)c1,?,?,16µM*,-2%,1%
CCn1c(CNC(=O)c2ccc(OC)cc2)nnc1SCC(=O)Nc1cc(C)ccc1C,2%,.,.,.,.
COc1ccc2[nH]c(=O)c(C(c3nnnn3C3CCCCC3)N3CCN(C)CC3)cc2c1 (configuration not stated),3%,-1%,-9%,1%,-9%
COCCNC(=O)c1c(N)n(-c2cccc(C)c2)c2nc3ccccc3nc12,-3%,10µM*,9%,-3%,0%
CC(=O)NCCNc1nc(-c2ccccc2C)nc2ccccc12,1%[11.4 µM],?,-7%,9%[9.22 µM],0%
O=C(CN1C(=O)COc2ccc(Cl)cc21)Nc1ccc(F)cc1,1%,.,.,.,.
Cc1ccc2nc(CSc3nnc(-c4ccco4)n3-c3ccccc3)cc(=O)n2c1,0%,5µM*,20%,1%,0%[57.5 µM]
COc1ccc(OC)c(C2=Nn3c(nnc3-c3cccc(OC(C)C)c3)SC2)c1,-1%,1.3µM*,-23%,-6%,2%[57.5 µM]
SMILES,IkB signaling,CRE Fsk mod,ERK AVP inh,Epigenetic mod,HBB splicing
CCCCCSc1nc2c(c(=O)[nH]c(=O)n2C)n1CCc1ccccc1,3%,2.5µM*,.,.,0%
O=C(Nc1cccc2ccccc12)OC1C=CS(=O)(=O)C1 (configuration not stated),?,?,10µM*,?,-3%
COc1cc(C)c(C(C)C)cc1S(=O)(=O)n1cnc(C)c1,?,13µM*,-14%,12%,0%
Brc1ccccc1-c1nnc(COc2ncnc3c2cnn3-c2ccccc2)o1,?,?,32µM*,0%,0%[57.5 µM]
Nc1ncnc2c1ncn2[C@H]1O[C@@H](C(=O)O)[C@@H](O)[C@H]1O,-1%[11.4 µM],3%[7.6 µM],-6%[11.5 µM],0%[9.22 µM],-1%[9.22 µM]
Cc1ccc(-n2nc(C)c3c(-c4cccs4)c(C#N)c(N)nc32)cc1,0%,?,-8%,22%,-2%[0.369 µM]
CC(C)(C(=O)O)c1ccc([C@@H](O)CCCN2CCC(C(O)(c3ccccc3)c3ccccc3)CC2)cc1,-2%,?,-27%,4%,-1%
Nc1c2c(nc3ccccc13)CCCC2,0%,?,9%,7%,0%
c1ccc(C2=Nn3c(nnc3-c3ccncc3)SC2)cc1,-1%,?,-12%,3%,4%[1.84 µM]
Cc1nc2cnc(N(C)C)nc2n(CCc2ccccc2)c1=O,1%[11.4 µM],7.9µM*,?,14%[9.22 µM],0%
Brc1cccc(-c2nnc(SCc3nc4ccccc4[nH]3)o2)c1,?,2µM*,?,5%,0%[57.5 µM]
COc1ccc(Br)cc1C1NC(=O)c2c(sc3c2CCN(C)C3)N1 (configuration not stated),4%,13µM*,-3%,4%,4%[1.84 µM]
COC(=O)n1c(SC)nc2ccccc21,-1%,10µM*,-23%,0%,3%[0.369 µM]
COc1ccc(CNc2nc(-c3cccnc3)nc3ccccc23)c(OC)c1,-1%[11.4 µM],3.2µM*,-20%,-2%[9.22 µM],1%
Cn1c(C(=O)NCc2ccccn2)cc2c(=O)n3ccccc3nc21,0%,2µM*,4%,-1%,-1%
COc1ccc(NC(=O)c2cnn3c(C(F)(F)F)cc(-c4ccco4)nc23)cc1OC,-1%,?,-21%,0%,3%[0.0738 µM]
COc1ncc2nc(-c3ccc(F)cc3)c(=O)n(C[C@H]3CCCO3)c2n1,0%[11.4 µM],?,-8%,0%[9.22 µM],0%
CCCCCCCC/C=C\CCCCCCCC(=O)O,1%,5%,21%,.,0%
CCCC(=O)N1CCc2cc(OC)c(OC)cc2C1COc1ccc(C(=O)OC)cc1 (configuration not stated),-3%,.,.,.,.
COC(C(C)/C=C/CC(=O)OCCCc1ccccc1)C1CCCCC1 (configuration not stated),.,.,10%[11.5 µM],.,1%[9.22 µM]
CN1CCN(c2ccccc2NC(=O)c2ccc(Br)o2)CC1,-1%,25%,20µM*,6%,-1%
CC(=O)N1CCC(N(C(=O)Nc2ccc(C)c(F)c2)C(C)C)CC1,-2%,.,.,.,.
